# Assay results published in PMC7862700, “An all-to-all approach to the identification of sequence-specific readers for epigenetic DNA modifications on cytosine”.
# Columns and labels:
# Assay in all cases: DAPPL (digital affinity profiling via proximity ligation, sequencing); 10 mM Tris-HCl pH 7.5, 50 mM NaCl, 1 mM DTT, 4% glycerol, room temperature, 30 min; GST-TFs on glutathione beads, 16-mer random dsDNA library, 0.1% formaldehyde crosslink after washing; high values mean tight binding
# Details in all cases: protein: recombinant; tags: N-terminal GST; dsDNA, one strand shown
# ELK4 = biological target: T1, ELK4 (Homo sapiens, UniProt P28324-2 1-405)
# T1 sequence: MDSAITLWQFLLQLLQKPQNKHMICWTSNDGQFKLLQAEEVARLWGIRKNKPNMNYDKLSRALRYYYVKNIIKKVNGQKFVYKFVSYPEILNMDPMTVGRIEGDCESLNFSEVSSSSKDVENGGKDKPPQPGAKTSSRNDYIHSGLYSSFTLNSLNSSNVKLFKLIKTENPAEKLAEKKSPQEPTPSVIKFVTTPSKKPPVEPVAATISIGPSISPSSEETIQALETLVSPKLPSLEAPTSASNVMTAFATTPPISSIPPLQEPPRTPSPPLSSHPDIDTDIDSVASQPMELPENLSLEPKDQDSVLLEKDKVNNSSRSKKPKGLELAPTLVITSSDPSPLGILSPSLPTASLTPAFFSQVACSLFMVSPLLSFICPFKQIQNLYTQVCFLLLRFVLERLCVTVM
# How it was run: (§1)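 Binding signal is each hexamer's read frequency for a factor divided by its frequency in the tag-only sample. The factors were GST-fused human transcription factors from yeast, captured on glutathione beads, DNA-barcoded and pooled with that sample. Pools were incubated with 200 nmole of a random double-stranded 16-mer DNA library in Tris/NaCl/DTT/glycerol buffer at room temperature for 30 min, then washed, crosslinked with 0.1% formaldehyde, proximity-ligated with BsaI/T4 ligase (1 h, 37 °C), PCR-amplified and sequenced on an Illumina NextSeq500.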
# ETV2 = biological target: T2, ETV2 (Homo sapiens, UniProt O00321 1-342)
# T2 sequence: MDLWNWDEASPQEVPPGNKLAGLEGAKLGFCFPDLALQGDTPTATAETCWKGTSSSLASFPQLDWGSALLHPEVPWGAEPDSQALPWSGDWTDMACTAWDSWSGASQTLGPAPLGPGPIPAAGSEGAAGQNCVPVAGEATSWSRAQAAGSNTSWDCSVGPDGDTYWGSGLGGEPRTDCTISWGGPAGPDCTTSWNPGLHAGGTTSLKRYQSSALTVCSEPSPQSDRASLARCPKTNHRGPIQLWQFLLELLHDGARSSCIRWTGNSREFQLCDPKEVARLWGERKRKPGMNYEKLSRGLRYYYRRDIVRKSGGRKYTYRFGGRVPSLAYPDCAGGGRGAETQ
# How it was run: as §1
# CRX = CRX (Homo sapiens, UniProt O43186 1-299)
# Sequence of CRX (O43186 whole entry): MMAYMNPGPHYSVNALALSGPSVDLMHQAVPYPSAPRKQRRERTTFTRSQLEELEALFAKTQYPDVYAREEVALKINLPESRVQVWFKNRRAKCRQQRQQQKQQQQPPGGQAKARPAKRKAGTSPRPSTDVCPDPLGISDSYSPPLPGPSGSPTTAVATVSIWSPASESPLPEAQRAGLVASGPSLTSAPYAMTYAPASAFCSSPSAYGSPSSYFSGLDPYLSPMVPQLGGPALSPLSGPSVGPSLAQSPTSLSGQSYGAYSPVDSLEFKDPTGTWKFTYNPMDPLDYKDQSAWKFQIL
# How it was run: as §1
# ERF = biological target: T3, ERF (Homo sapiens, UniProt P50548 1-548)
# T3 sequence: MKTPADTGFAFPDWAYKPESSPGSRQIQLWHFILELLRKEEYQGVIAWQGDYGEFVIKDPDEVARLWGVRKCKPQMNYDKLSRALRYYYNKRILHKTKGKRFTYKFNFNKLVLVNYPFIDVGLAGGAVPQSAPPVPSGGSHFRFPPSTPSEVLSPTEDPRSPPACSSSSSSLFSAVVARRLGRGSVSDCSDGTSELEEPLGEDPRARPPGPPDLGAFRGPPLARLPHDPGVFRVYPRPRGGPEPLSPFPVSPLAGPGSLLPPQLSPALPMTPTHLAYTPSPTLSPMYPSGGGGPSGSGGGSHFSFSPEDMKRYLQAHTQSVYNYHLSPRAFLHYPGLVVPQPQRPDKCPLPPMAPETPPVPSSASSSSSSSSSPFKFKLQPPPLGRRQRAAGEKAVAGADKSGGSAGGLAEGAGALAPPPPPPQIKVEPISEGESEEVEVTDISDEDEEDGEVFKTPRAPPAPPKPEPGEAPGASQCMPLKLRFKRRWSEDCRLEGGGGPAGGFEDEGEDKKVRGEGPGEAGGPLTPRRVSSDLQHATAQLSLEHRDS
# How it was run: as §1
# ETV3L = biological target: T4, ETV3L (Homo sapiens, UniProt Q6ZN32 1-361)
# T4 sequence: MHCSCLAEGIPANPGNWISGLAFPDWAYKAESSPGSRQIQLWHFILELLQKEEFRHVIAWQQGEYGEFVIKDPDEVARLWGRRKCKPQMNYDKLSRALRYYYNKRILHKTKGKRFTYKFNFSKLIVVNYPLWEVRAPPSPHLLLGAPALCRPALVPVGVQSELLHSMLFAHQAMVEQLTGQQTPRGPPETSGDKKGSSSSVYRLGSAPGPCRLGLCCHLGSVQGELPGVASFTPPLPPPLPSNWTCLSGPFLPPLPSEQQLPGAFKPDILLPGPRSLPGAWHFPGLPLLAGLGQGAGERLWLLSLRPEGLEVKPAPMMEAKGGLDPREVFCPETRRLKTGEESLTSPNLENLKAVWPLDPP
# How it was run: as §1
# ETS2 = biological target: T5, ETS2 (Homo sapiens, UniProt P15036 1-469)
# T5 sequence: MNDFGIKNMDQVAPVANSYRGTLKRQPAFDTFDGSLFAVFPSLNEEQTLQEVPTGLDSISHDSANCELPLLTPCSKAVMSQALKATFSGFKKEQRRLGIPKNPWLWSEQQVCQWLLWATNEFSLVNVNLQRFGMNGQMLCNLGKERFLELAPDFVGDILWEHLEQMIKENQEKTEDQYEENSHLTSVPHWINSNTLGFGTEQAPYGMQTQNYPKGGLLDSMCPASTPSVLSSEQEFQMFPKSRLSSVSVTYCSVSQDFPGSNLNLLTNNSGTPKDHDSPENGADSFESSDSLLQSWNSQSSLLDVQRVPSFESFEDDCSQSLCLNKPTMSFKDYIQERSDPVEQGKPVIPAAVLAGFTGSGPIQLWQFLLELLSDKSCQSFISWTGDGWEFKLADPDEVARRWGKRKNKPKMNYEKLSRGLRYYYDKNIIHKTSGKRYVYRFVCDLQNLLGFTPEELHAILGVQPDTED
# How it was run: as §1
# SPDEF = biological target: T6, SPDEF (Homo sapiens, UniProt O95238 1-335)
# T6 sequence: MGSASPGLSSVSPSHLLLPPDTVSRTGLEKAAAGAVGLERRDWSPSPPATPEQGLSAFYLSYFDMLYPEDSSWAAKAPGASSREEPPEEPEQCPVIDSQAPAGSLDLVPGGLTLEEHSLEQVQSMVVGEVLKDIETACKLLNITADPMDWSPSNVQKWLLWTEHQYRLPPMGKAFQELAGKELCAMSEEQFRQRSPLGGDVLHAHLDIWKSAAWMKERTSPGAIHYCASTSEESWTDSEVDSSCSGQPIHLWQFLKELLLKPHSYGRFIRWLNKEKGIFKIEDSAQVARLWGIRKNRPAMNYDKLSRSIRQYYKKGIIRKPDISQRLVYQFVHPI
# How it was run: as §1
# ETV7 = biological target: T7, ETV7 (Homo sapiens, UniProt Q9Y603 1-341)
# T7 sequence: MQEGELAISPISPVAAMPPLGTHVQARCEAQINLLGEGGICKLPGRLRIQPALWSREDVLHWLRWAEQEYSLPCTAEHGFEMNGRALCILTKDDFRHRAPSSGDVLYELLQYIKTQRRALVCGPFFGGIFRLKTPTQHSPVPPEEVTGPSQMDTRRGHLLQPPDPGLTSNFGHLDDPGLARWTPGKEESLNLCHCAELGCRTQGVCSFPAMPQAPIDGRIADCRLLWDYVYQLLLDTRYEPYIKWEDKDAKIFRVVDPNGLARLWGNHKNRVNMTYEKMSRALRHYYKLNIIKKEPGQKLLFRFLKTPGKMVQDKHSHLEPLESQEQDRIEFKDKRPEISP
# How it was run: as §1
# ETV6 = ETV6 (Homo sapiens, UniProt P41212 1-452)
# Sequence of ETV6 (P41212 whole entry): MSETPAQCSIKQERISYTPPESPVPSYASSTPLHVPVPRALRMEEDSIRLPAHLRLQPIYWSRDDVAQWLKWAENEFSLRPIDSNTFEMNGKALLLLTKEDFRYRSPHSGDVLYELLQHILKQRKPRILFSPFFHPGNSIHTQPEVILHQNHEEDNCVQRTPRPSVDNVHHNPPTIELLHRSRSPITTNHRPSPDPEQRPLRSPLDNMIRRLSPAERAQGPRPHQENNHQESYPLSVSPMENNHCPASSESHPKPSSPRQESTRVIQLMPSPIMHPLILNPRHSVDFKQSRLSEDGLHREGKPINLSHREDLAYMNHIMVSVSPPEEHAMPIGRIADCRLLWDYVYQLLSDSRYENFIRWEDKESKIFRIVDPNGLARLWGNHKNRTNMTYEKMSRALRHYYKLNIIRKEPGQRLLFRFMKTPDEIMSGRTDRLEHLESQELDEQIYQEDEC
# How it was run: as §1
sequence,measurement,setting,value
GATTAA,binding signal,ELK4,"1.06 fold enrichment (6-mer frequency, TF over GST control)"
same,binding signal,ETV2,"1.11 fold enrichment (6-mer frequency, TF over GST control)"
same,binding signal,CRX,"4.96 fold enrichment (6-mer frequency, TF over GST control)"
same,binding signal,ERF,"1.04 fold enrichment (6-mer frequency, TF over GST control)"
same,binding signal,ETV3L,"1.1 fold enrichment (6-mer frequency, TF over GST control)"
same,binding signal,ETS2,"1.01 fold enrichment (6-mer frequency, TF over GST control)"
same,binding signal,SPDEF,"1.08 fold enrichment (6-mer frequency, TF over GST control)"
same,binding signal,ETV7,"1.01 fold enrichment (6-mer frequency, TF over GST control)"
same,binding signal,ETV6,"1.12 fold enrichment (6-mer frequency, TF over GST control)"
